Data from PubChem BioAssay AID1159580 (chemical genetic matrix, 2015).
Out of some 5,500 compounds screened, about 2,000 (36%) were called active. Not shown: some 18% with an inconclusive outcome. This is one part of the list. Values without a mark were called inactive. Rule as the data show it: active = normalized growth mostly below about 0.91 (no sharp cut-off); inconclusive = no clear call, values can overlap the other calls; inactive = mostly above about 0.92.

Assay: chemical genetic growth profiling, strain panel (AID 1159580);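 also: tested at 20 µM; growth read once vehicle control cultures reached saturation at 30 °C; 1 = growth at the plate median or of vehicle wells; lower values mean less growth of the strain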
Conditions: S. cerevisiae deletion strains, growth OD

Structure (SMILES): O=C(Nc1ccc(Cl)cc1)OCCSc1nc2ccccc2s1
- normalized growth (locus YAR019C, strain CDC15, hits give low values): 0.987
- normalized growth (locus YBL105C, strain PKC1, hits give low values): 0.973
- normalized growth (locus YBR135W, strain CKS1, hits give low values): 0.979
- normalized growth (locus YBR136W, strain MEC1, hits give low values): 0.976
- normalized growth (locus YBR160W, strain CDC28, hits give low values): 0.979
- normalized growth (locus YDL017W, strain CDC7, hits give low values): 0.983
- normalized growth (locus YDL028C, strain MPS1, hits give low values): 0.982
- normalized growth (locus YDL101C, strain DUN1, hits give low values): 0.985
- normalized growth (locus YDL108W, strain KIN28, hits give low values): 0.978
- normalized growth (locus YDL132W, strain cdc53, hits give low values): 0.979
- normalized growth (locus YDL214C, strain PRR2, hits give low values): 0.883
- normalized growth (locus YDR052C, strain DBF4, hits give low values): 0.994
- normalized growth (locus YDR054C, strain cdc34, hits give low values): 0.973
- normalized growth (locus YDR226W, strain ADK1, hits give low values): 0.987
- normalized growth (locus YDR477W, strain SNF1, hits give low values): 0.959
- normalized growth (locus YER123W, strain YCK3, hits give low values): 0.887
- normalized growth (locus YER133W, strain GLC7, hits give low values): 0.93
- normalized growth (locus YFL009W, strain cdc4, hits give low values): 0.981
- normalized growth (locus YFL029C, strain CAK1, hits give low values): 0.975
- normalized growth (locus YFR003C, strain YPI1, hits give low values): 0.977
- normalized growth (locus YFR019W, strain FAB1, hits give low values): 0.848
- normalized growth (locus YFR028C, strain CDC14, hits give low values): 0.975
- normalized growth (locus YGR040W, strain KSS1, hits give low values): 0.929
- normalized growth (locus YGR052W, strain FMP48, hits give low values): 0.911
- normalized growth (locus YGR092W, strain DBF2, hits give low values): 0.928
- normalized growth (locus YHR030C, strain SLT2, hits give low values): 0.757 (active)
- normalized growth (locus YHR079C, strain IRE1, hits give low values): 0.902
- normalized growth (locus YHR082C, strain KSP1, hits give low values): 0.86
- normalized growth (locus YHR205W, strain SCH9, hits give low values): 0.695
- normalized growth (locus YIL147C, strain SLN1, hits give low values): 0.988
- normalized growth (locus YJL095W, strain BCK1, hits give low values): 0.845
- normalized growth (locus YJL128C, strain PBS2, hits give low values): 0.944
- normalized growth (locus YJL157C, strain FAR1, hits give low values): 0.894
- normalized growth (locus YJR016C, strain ILV3, hits give low values): 0.985
- normalized growth (locus YJR066W, strain TOR1 (second series), hits give low values): 0.811
- normalized growth (locus YJR066W, strain TOR1, hits give low values): 0.833
- normalized growth (locus YKL048C, strain ELM1, hits give low values): 1.01
- normalized growth (locus YKL067W, strain YNK1, hits give low values): 0.901
- normalized growth (locus YKL101W, strain HSL1, hits give low values): 0.952
- normalized growth (locus YKL193C, strain SDS22, hits give low values): 0.983
- normalized growth (locus YKL203C, strain TOR2, hits give low values): 0.987
- normalized growth (locus YLR113W, strain HOG1, hits give low values): 0.859 (active)
- normalized growth (locus YLR133W, strain CKI1, hits give low values): 0.93
- normalized growth (locus YLR403W, strain SFP1, hits give low values): 0.899
- normalized growth (locus YML070W, strain DAK1, hits give low values): 0.894
- normalized growth (locus YMR001C, strain CDC5, hits give low values): 0.976
- normalized growth (locus YMR205C, strain PFK2 (second series), hits give low values): 0.95
- normalized growth (locus YMR277W, strain FCP1, hits give low values): 0.979
- normalized growth (locus YNL006W, strain LST8, hits give low values): 0.991
- normalized growth (locus YNL020C, strain ARK1, hits give low values): 0.929
- normalized growth (locus YNL161W, strain CBK1, hits give low values): 0.985
- normalized growth (locus YNL183C, strain NPR1, hits give low values): 0.846
- normalized growth (locus YNL207W, strain RIO2, hits give low values): 0.983
- normalized growth (locus YNL222W, strain SSU72, hits give low values): 0.976
- normalized growth (locus YNL307C, strain MCK1 (second series), hits give low values): 0.909
- normalized growth (locus YOL078W, strain AVO1, hits give low values): 0.977
- normalized growth (locus YOL136C, strain PFK27, hits give low values): 0.902
- normalized growth (locus YOR061W, strain CKA2, hits give low values): 0.928
- normalized growth (locus YOR119C, strain RIO1, hits give low values): 0.984
- normalized growth (locus YOR231W, strain MKK1, hits give low values): 0.931
- normalized growth (locus YOR329C, strain SCD5, hits give low values): 0.987
- normalized growth (locus YPL031C, strain PHO85, hits give low values): 0.955
- normalized growth (locus YPL153C, strain RAD53, hits give low values): 0.95
- normalized growth (locus YPL204W, strain HRR25, hits give low values): 0.922
- normalized growth (locus YPL209C, strain IPL1, hits give low values): 0.982
- normalized growth (locus YPR025C, strain CCL1, hits give low values): 0.977
- normalized growth (locus YPR106W, strain ISR1, hits give low values): 0.984
- normalized growth (locus YPR111W, strain DBF20, hits give low values): 0.972
- normalized growth (strain NNK1, hits give low values): 0.988
- normalized growth (strain TSCII, hits give low values): 0.979
